Reference: paper PMC7862700, “An all-to-all approach to the identification of sequence-specific readers for epigenetic DNA modifications on cytosine”

Columns and labels:
Experiment in all cases: DAPPL (digital affinity profiling via proximity ligation, sequencing); 10 mM Tris-HCl pH 7.5, 50 mM NaCl, 1 mM DTT, 4% glycerol, room temperature, 30 min; GST-TFs on glutathione beads, 16-mer random dsDNA library, 0.1% formaldehyde crosslink after washing; high values mean tight binding
FLI1 = biological target: T1, FLI1 (Homo sapiens, UniProt Q01543 1-452); settings: protein: recombinant; tags: N-terminal GST; dsDNA, one strand shown
T1 sequence: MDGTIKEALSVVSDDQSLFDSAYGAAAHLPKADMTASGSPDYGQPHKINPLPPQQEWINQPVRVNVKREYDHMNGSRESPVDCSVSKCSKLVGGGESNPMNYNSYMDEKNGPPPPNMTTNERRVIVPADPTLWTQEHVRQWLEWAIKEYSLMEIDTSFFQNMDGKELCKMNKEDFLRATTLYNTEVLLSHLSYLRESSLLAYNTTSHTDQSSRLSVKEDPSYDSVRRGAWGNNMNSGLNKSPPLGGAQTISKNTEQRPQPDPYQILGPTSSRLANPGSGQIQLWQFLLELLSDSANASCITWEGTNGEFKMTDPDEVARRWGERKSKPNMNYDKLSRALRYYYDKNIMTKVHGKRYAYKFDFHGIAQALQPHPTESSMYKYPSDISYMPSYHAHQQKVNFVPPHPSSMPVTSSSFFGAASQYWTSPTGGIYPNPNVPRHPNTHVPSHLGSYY
Method in brief: (§1)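 Binding signal is given per hexamer as its read frequency for a factor divided by its frequency in the tag-only sample. GST-fused human transcription factors were expressed in yeast, captured on glutathione beads, barcoded with DNA and pooled with that sample, then incubated with 200 nmole of a 16-mer random double-stranded DNA library in Tris/NaCl/DTT/glycerol buffer for 30 min at room temperature. The pools were then washed, crosslinked, proximity-ligated, amplified by PCR and sequenced on an Illumina NextSeq500.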

ELK1 = biological target: T2, ELK1 (Homo sapiens, UniProt P19419 1-428); settings: protein: recombinant; tags: N-terminal GST; dsDNA, one strand shown
T2 sequence: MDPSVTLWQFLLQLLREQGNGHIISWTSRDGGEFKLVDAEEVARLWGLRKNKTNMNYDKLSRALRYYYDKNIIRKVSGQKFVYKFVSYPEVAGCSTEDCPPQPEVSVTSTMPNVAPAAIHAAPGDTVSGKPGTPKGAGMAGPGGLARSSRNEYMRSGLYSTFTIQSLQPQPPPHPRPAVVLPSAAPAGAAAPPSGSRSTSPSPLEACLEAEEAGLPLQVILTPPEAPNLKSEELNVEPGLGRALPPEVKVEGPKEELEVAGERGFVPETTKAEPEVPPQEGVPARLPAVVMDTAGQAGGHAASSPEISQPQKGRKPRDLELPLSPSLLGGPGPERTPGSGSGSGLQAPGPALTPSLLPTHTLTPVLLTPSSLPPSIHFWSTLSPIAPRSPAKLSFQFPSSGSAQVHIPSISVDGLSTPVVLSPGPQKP
Method in brief: as §1

GABPA = biological target: T3, GABPA (Homo sapiens, UniProt Q06546 1-454); settings: protein: recombinant; tags: N-terminal GST; dsDNA, one strand shown
T3 sequence: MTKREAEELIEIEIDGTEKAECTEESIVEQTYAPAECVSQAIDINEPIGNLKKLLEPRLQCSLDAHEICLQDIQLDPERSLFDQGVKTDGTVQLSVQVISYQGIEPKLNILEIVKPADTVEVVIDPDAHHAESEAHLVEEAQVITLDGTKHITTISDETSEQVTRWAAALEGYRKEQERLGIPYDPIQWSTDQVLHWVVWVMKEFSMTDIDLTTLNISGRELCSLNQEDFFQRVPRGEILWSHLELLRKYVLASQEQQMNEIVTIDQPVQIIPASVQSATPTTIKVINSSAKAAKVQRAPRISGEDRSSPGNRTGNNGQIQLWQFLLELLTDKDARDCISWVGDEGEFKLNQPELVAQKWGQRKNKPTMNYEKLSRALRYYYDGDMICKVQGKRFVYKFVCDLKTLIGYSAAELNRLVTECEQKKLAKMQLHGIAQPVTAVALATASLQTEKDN
Method in brief: as §1

ERG = biological target: T4, ERG (Homo sapiens, UniProt P11308 1-479); settings: protein: recombinant; tags: N-terminal GST; dsDNA, one strand shown
T4 sequence: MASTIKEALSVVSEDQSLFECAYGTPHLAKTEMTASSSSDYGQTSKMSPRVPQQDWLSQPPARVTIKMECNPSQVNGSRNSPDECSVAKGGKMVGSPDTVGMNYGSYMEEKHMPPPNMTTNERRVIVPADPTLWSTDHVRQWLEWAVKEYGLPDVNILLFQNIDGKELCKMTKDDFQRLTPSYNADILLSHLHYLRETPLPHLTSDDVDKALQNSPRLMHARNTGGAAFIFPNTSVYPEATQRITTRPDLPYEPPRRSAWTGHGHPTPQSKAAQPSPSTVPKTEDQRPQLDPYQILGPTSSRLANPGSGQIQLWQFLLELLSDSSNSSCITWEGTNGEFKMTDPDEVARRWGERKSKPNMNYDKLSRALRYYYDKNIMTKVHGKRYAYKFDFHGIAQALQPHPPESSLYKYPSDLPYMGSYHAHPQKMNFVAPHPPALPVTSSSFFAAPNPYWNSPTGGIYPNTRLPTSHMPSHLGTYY
Method in brief: as §1

ELF1 = ELF1 (Homo sapiens, UniProt P32519 1-619); settings: protein: recombinant; tags: N-terminal GST; dsDNA, one strand shown
Sequence of ELF1 (P32519 whole entry): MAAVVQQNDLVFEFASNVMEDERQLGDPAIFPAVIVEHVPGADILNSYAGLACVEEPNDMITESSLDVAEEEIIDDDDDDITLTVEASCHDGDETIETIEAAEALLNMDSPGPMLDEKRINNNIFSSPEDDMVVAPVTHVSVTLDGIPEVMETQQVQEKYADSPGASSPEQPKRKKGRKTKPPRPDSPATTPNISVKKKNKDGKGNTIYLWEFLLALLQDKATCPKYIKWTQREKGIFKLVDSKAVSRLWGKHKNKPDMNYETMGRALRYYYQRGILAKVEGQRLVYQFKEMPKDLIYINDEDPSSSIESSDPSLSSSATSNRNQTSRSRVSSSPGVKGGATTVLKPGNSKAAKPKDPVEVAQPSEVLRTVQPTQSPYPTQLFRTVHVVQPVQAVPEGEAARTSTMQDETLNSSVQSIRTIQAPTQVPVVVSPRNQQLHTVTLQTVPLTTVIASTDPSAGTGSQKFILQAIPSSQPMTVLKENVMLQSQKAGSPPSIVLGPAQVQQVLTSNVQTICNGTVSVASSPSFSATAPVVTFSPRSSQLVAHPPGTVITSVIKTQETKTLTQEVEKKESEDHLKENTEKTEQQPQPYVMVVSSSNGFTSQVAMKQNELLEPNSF
Method in brief: as §1

EHF = biological target: T5, EHF (Homo sapiens, UniProt Q9NZC4 1-300); settings: protein: recombinant; tags: N-terminal GST; dsDNA, one strand shown
T5 sequence: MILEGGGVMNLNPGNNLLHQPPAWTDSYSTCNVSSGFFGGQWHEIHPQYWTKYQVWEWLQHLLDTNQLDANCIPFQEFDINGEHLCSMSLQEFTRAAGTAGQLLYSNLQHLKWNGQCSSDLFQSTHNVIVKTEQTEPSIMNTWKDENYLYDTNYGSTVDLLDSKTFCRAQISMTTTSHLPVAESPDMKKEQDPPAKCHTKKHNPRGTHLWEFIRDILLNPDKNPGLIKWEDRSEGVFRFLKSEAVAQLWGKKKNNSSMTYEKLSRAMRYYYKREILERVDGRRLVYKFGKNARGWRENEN
Method in brief: as §1

SPI1 = SPI1 (Homo sapiens, UniProt P17947 1-270); settings: protein: recombinant; tags: N-terminal GST; dsDNA, one strand shown
Method in brief: as §1

SPIB = SPIB (Homo sapiens, UniProt Q01892 1-262); settings: protein: recombinant; tags: N-terminal GST; dsDNA, one strand shown
Sequence of SPIB (Q01892 whole entry): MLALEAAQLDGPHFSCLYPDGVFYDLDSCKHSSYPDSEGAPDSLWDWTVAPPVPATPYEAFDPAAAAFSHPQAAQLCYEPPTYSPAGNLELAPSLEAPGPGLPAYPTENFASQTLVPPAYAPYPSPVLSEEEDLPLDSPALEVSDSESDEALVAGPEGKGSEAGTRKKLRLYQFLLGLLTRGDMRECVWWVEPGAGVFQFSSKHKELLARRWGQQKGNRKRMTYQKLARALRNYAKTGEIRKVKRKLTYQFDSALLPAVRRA
Method in brief: as §1

ELK3 = biological target: T6, ELK3 (Homo sapiens, UniProt P41970 1-407); settings: protein: recombinant; tags: N-terminal GST; dsDNA, one strand shown
T6 sequence: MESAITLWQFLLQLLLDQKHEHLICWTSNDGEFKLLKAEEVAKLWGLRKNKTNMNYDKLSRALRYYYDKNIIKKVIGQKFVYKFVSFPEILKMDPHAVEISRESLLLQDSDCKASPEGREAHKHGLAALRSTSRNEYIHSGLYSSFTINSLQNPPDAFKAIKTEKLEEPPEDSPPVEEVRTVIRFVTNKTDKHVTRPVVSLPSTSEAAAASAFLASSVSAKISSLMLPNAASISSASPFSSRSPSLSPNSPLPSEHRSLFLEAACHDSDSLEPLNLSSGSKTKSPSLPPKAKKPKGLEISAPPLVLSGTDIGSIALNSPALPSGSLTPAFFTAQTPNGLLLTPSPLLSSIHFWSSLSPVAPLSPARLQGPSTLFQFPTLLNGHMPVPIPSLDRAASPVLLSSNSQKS
Method in brief: as §1

FEV = biological target: T7, FEV (Homo sapiens, UniProt Q99581 1-238); settings: protein: recombinant; tags: N-terminal GST; dsDNA, one strand shown
T7 sequence: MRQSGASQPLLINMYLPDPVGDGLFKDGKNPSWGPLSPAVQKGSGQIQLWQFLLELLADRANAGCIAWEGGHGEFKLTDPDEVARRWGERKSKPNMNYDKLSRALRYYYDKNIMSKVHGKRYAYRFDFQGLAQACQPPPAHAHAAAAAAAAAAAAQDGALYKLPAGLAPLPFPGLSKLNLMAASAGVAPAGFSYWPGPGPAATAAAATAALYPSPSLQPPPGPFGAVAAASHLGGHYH
Method in brief: as §1

ETV5 = ETV5 (Homo sapiens, UniProt P41161 1-510); settings: protein: recombinant; tags: N-terminal GST; dsDNA, one strand shown
Sequence of ETV5 (P41161 whole entry): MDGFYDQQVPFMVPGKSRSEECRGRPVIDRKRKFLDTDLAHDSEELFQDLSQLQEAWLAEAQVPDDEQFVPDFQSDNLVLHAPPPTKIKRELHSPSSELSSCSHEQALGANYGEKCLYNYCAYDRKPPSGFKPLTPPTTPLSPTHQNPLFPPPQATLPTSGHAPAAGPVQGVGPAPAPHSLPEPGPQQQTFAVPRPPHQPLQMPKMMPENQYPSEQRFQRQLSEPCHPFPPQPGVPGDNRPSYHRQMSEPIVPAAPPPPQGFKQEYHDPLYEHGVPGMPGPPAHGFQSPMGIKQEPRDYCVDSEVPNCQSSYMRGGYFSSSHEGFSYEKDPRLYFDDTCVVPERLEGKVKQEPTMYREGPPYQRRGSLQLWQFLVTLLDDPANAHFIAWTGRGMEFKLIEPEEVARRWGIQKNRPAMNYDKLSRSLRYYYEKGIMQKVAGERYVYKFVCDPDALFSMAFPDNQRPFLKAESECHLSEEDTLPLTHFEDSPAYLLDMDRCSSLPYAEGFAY
Method in brief: as §1

HSF1 = HSF1 (Homo sapiens, UniProt Q00613 1-529); settings: protein: recombinant; tags: N-terminal GST; chain copies: 3; dsDNA, one strand shown
Sequence of HSF1 (Q00613 whole entry): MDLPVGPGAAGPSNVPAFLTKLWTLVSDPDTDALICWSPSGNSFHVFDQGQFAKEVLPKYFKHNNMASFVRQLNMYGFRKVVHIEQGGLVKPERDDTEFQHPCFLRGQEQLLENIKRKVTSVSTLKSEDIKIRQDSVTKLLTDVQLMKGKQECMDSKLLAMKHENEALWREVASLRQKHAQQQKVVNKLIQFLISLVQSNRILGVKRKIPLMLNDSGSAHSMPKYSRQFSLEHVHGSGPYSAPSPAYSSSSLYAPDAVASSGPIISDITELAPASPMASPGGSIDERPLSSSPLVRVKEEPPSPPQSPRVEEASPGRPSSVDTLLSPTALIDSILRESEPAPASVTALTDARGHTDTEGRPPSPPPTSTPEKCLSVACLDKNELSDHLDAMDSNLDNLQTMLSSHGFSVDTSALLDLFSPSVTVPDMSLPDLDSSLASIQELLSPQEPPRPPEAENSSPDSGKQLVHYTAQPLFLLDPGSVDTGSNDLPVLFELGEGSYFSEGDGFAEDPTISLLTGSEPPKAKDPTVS
Method in brief: as §1

SPIC = biological target: T8, SPIC (Homo sapiens, UniProt Q8N5J4 1-248); settings: protein: recombinant; tags: N-terminal GST; dsDNA, one strand shown
T8 sequence: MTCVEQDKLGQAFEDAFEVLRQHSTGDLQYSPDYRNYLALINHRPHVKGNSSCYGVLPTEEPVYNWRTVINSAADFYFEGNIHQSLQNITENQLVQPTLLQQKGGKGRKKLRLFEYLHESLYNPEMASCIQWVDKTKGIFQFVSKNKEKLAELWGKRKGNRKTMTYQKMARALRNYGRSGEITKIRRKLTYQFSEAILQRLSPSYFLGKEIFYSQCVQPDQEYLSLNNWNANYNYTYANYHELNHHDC
Method in brief: as §1

ELF4 = ELF4 (Homo sapiens, UniProt Q99607 1-663); settings: protein: recombinant; tags: N-terminal GST; dsDNA, one strand shown
Sequence of ELF4 (Q99607 whole entry): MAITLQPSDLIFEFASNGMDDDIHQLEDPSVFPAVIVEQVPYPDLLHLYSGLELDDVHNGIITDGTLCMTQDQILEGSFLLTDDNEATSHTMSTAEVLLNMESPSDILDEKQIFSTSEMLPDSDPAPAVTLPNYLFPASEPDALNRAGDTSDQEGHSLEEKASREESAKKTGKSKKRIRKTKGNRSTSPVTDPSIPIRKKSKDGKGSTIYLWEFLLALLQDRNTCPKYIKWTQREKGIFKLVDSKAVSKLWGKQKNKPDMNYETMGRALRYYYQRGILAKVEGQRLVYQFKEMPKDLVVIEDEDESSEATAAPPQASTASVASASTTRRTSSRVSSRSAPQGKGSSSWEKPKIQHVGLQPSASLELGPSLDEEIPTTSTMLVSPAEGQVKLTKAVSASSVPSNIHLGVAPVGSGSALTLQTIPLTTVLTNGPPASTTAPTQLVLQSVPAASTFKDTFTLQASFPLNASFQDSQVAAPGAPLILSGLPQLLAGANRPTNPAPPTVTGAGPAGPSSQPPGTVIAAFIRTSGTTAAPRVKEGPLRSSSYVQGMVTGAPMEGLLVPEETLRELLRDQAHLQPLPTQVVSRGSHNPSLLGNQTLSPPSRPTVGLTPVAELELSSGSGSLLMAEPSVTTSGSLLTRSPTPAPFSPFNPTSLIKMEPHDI
Method in brief: as §1

ELK4 = biological target: T9, ELK4 (Homo sapiens, UniProt P28324-2 1-405); settings: protein: recombinant; tags: N-terminal GST; dsDNA, one strand shown
T9 sequence: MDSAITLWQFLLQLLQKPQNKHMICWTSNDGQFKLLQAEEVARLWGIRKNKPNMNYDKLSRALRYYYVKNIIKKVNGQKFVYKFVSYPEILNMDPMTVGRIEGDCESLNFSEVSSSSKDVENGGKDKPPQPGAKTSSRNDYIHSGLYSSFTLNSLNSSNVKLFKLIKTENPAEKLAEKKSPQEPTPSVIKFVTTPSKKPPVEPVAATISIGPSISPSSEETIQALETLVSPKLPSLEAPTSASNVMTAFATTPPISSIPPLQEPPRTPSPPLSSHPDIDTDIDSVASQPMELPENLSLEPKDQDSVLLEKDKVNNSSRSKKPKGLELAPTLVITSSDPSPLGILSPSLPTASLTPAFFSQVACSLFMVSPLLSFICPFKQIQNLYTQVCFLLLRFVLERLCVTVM
Method in brief: as §1

ETV2 = biological target: T10, ETV2 (Homo sapiens, UniProt O00321 1-342); settings: protein: recombinant; tags: N-terminal GST; dsDNA, one strand shown
T10 sequence: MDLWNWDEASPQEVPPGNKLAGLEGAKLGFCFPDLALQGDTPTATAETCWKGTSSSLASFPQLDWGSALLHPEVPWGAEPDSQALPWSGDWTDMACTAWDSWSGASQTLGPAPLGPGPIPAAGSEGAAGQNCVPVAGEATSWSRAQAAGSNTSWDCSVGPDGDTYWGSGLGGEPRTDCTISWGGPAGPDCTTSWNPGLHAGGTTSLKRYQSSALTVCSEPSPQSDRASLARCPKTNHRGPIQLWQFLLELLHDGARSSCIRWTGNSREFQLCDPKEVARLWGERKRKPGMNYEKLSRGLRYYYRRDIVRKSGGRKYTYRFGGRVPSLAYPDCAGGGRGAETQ
Method in brief: as §1

ELF3 = biological target: T11, ELF3 (Homo sapiens, UniProt P78545 1-371); settings: protein: recombinant; tags: N-terminal GST; dsDNA, one strand shown
T11 sequence: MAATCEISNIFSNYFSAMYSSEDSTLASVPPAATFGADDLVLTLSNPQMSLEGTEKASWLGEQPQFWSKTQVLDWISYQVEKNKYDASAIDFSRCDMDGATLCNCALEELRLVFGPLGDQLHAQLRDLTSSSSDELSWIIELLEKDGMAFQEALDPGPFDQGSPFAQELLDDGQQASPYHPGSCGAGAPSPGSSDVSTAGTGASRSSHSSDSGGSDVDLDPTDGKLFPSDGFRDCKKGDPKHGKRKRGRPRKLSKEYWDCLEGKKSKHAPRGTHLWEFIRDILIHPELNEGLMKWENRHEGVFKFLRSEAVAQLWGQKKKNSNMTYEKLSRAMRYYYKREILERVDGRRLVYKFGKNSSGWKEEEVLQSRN
Method in brief: as §1

CRX = CRX (Homo sapiens, UniProt O43186 1-299); settings: protein: recombinant; tags: N-terminal GST; dsDNA, one strand shown
Sequence of CRX (O43186 whole entry): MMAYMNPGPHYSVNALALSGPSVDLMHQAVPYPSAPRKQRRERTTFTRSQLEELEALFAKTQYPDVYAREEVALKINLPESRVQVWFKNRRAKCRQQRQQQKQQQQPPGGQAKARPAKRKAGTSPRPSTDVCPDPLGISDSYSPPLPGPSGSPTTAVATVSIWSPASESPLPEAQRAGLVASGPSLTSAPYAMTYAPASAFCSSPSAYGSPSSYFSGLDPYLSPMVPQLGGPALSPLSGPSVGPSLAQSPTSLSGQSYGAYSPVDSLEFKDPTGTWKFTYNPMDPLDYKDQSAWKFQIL
Method in brief: as §1

ETV1 = ETV1 (Homo sapiens, UniProt P50549 1-477); settings: protein: recombinant; tags: N-terminal GST; dsDNA, one strand shown
Sequence of ETV1 (P50549 whole entry): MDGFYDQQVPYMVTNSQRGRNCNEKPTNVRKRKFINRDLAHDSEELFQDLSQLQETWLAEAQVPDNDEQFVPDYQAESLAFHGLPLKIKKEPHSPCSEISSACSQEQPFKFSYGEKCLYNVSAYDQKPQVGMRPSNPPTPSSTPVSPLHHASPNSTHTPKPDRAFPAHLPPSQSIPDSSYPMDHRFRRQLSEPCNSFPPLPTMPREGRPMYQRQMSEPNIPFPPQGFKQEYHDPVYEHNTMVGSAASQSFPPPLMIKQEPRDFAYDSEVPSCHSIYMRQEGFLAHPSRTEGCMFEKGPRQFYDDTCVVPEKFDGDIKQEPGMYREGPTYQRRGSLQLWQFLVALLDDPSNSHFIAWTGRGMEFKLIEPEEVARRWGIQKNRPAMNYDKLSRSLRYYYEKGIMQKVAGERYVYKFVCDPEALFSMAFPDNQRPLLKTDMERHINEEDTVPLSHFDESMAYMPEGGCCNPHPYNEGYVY
Method in brief: as §1

## GTTTCT
FLI1
  binding signal: 1.36 fold enrichment (6-mer frequency, TF over GST control)
ELK1
  binding signal: 1.17 fold enrichment (6-mer frequency, TF over GST control)
GABPA
  binding signal: 1.26 fold enrichment (6-mer frequency, TF over GST control)
ERG
  binding signal: 1.22 fold enrichment (6-mer frequency, TF over GST control)
ELF1
  binding signal: 1.29 fold enrichment (6-mer frequency, TF over GST control)
EHF
  binding signal: 1.28 fold enrichment (6-mer frequency, TF over GST control)
SPI1
  binding signal: 1.31 fold enrichment (6-mer frequency, TF over GST control)
SPIB
  binding signal: 1.25 fold enrichment (6-mer frequency, TF over GST control)
ELK3
  binding signal: 1.14 fold enrichment (6-mer frequency, TF over GST control)
FEV
  binding signal: 1.16 fold enrichment (6-mer frequency, TF over GST control)
ETV5
  binding signal: 1.24 fold enrichment (6-mer frequency, TF over GST control)
HSF1
  binding signal: 1.84 fold enrichment (6-mer frequency, TF over GST control)
SPIC
  binding signal: 1.28 fold enrichment (6-mer frequency, TF over GST control)
ELF4
  binding signal: 1.28 fold enrichment (6-mer frequency, TF over GST control)
ELK4
  binding signal: 1.15 fold enrichment (6-mer frequency, TF over GST control)
ETV2
  binding signal: 1.25 fold enrichment (6-mer frequency, TF over GST control)
ELF3
  binding signal: 1.2 fold enrichment (6-mer frequency, TF over GST control)
CRX
  binding signal: 1.15 fold enrichment (6-mer frequency, TF over GST control)
ETV1
  binding signal: 1.33 fold enrichment (6-mer frequency, TF over GST control)
